Laboratory results from the supplement of paper PMC6555819.

How the values were obtained:
Experiment in all cases: PBM binding z-score (relative to random genomic background probes); higher = stronger binding; sequences stand for … in GC…GCGATTGACAGCGTAGAATGAAGG
[1] = system: RARb homodimer (NR concentration 270 nM)
Procedure, shortened: (§1)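 Probes were double-stranded and carried 34-nt variable regions with direct-repeat seeds, single-nucleotide variants, half-site ablations and random human genomic background sequences, printed on custom Agilent 4×180K protein-binding microarrays. Arrays were incubated 1 h with ligand-free nuclear receptor dimers in PBS pH 7.4, 2% milk, 0.02% Triton X-100, 1 mM DTT, 0.2 mg/mL BSA and 0.4 mg/ml salmon testes DNA. Antibodies against each partner (one per run) detected binding, and scanned fluorescence was regression-normalized. Binding z-scores use the random background probes as reference.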

[2] = system: RARg:RXRa (NR concentration 270 nM, RXRa partner concentration 90 nM)
Procedure, shortened: as §1

[3] = system: RARg homodimer (NR concentration 270 nM)
Procedure, shortened: as §1

[4] = system: RXRa DBDmut IVT, anti-RXR (DBD mutation: RXRa K156A/R161A, NR concentration 90 nM)
Procedure, shortened: as §1

[5] = system: RXRa homodimer (NR concentration 180 nM)
Procedure, shortened: as §1

[6] = system: THRa:RXRa (NR concentration 90 nM, RXRa partner concentration 90 nM)
Procedure, shortened: as §1

[7] = system: THRa homodimer (NR concentration 90 nM)
Procedure, shortened: as §1

[8] = system: VDR homodimer (NR concentration 270 nM)
Procedure, shortened: as §1

Sequence	PBM binding z-score [1]	PBM binding z-score [2]	PBM binding z-score [3]	PBM binding z-score [4]	PBM binding z-score [5]	PBM binding z-score [6]	PBM binding z-score [7]	PBM binding z-score [8]
CGTCCAAGGTCAATGCTAGGTCAGTGAGAGCATT	5.01	7.45	6.65	3.53	5.06	4.37	2.87	3.36
ATATGTAGGTTATCGGGTTATTCAGTTTGCGCAT	1.48	1.3	1.01	1.14	1.6	1.78	1.58	2.11
CCTACTGGGCCATTCATAGGTCATTGATCATATG	2.77	2.41	1.78	0.112	1.56	1.6	0.0409	0.415
AGAATGAGGTTATTAATATCAGGGAATTGCGGTC	0.652	1.03	0.749	1.73	1.62	2.05	0.737	1.2
AGAATGAGGTTATACGTAGATCAGGGATGAAAGT	1.04	1.74	1.27	1.92	2.47	2.23	0.607	0.865
GCTCGGAGGACAAAGTCAGAGCTTTGTCCGTAGA	-0.0434	-0.436	-0.0287	-0.569	-0.989	0.05	-0.629	-0.348
TGTCAAACTTCAAAGGTAACGTAAGTATCCACAC	0.582	0.654	0.586	-0.455	0.655	1.1	-0.0249	-0.101
GCGACTGGAGCAAAGCAGGTTACCATAAGGTTGG	0.0117	-0.319	-0.395	-0.723	0.0642	1.75	-0.495	-0.492
GTACCATGGTGAATAGGTCGTTGATGAGTAGGCG	0.603	0.323	0.274	-0.264	0.592	0.133	-0.299	0.21
GCTATTAGTTGTAAGGGCAACCGAATGATTCTCG	1.47	0.411	0.637	0.96	0.441	1.73	1.18	0.507
TTACCAAGGTGAGCTGAGCTCGTTGATCCAACTC	-0.157	-0.164	-0.277	-0.78	0.0974	1	-0.222	-0.959
TCTATTAGTTGATTAGGCCAACCGAAACAGCGGA	0.54	0.339	0.554	1.35	0.635	0.691	0.713	0.253
TAGCCTAGGTCATGCGGGGCAGTATAGTGTCGGC	3.26	4.01	4.41	0.368	3.22	3.56	1.08	1.5
ATATGTAGTTTACATCCGGGTCATTCAGGCTATG	2.34	1.83	1.44	1.58	2.1	3.2	2.74	2.82
TCAAATAGGTAAATGCTAGGTGAAAGTCCGATCT	0.514	0.401	0.304	1.84	1.06	1.38	0.625	0.251
TCTTGTAGATCAAGCAGGCTAAGAAAGCCTGAGT	-0.885	-0.605	-0.521	0.402	-0.67	-0.805	-0.733	-0.349
TCTAGTAGATCAGCAGGTTAAGAAAGCTGGCCAA	-0.0798	-0.00824	-0.453	0.645	0.438	0.0763	-1.15	-0.213
ATCGCAAGGTCGTGAGGTGAGTATACAGAAAGGC	2.13	2.76	2.38	1.62	3.06	3.33	2.41	1.55
GCTGATAGGTCAGGTTGGTCAGCTAACGGGTACG	3.37	3.84	4.49	0.3	2.6	1.46	-0.126	0.351
GCGACTGGGGCATCAGCAGGTTACCAAAACTTAA	1.16	0.879	0.0539	-0.286	0.238	1.19	0.0193	-0.326
CCTTACGGGTCACTCCAGGCTATAGCATCGGAGT	2.51	4.03	4.09	0.95	4.01	4.23	-0.482	0.841
TGAATGAGGTTATGAGATCAGGGAACGTTGCAAA	0.266	1.6	1.13	0.145	2.19	1.95	0.132	0.305
ATCTATAGGTAAGACTCAGTTCAGTGAAGAACGC	0.556	0.524	0.517	0.507	0.24	0.633	0.24	1.36

Sequence	PBM binding z-score [1]	PBM binding z-score [2]	PBM binding z-score [3]	PBM binding z-score [4]	PBM binding z-score [5]	PBM binding z-score [6]	PBM binding z-score [7]	PBM binding z-score [8]
ATCGAAAGGTCGGCGAGGTGAGTATACACCGTTT	2.95	3.69	3.91	0.785	3.86	3.29	0.709	0.535
CGAACTAGGTCAGAACGGGACAGTGAAGGATGAT	1.83	2.2	2.96	0.435	1.15	2.84	-0.119	-0.321
CCCTACGGGTCACTGACAGGTTATAGCATTTGGA	3.42	5.77	4.37	0.859	4.97	2.93	0.405	1.07
AATACAGGGTCACTAGGCCGGAGTAGGTACGAAT	3.18	5.13	4.62	2.81	5.28	3.4	1.2	2.61
TCAAATAGGTAAAGGTGAAAGTCGAACGATATGA	1.73	1.78	1.49	1.55	2.33	1.32	-0.328	0.351
CTCGAGAGGTCGTGCTCAGGTGAGTATACCAAAC	2.12	4.24	2.53	2.74	3.82	4.08	1.06	1.49
TCATATAGGTACATGCTAGGTGAAAGTCCGATCT	0.598	0.521	0.462	2.05	0.745	2.02	0.723	0.987
CCTAGCAGGCCAATCTGGGTTACTCAAGGCTTGA	0.0666	-0.247	-0.0907	-0.131	-0.48	1.61	-0.596	-0.739
CCTAGCAGGCCAATCTGGGTCATTCAAGGCTTGA	2.03	0.777	0.991	0.224	0.619	3.73	0.0402	0.585
CCGACTGGGGCAATGGTTACCATACTCAGTACGA	-0.241	-0.0332	0.28	-0.545	0.082	-0.548	-0.465	-0.489
CCTACTGGGCCACCAGGTCATTGATATCAACGTT	2.62	2.19	2	-0.211	1.43	2.94	2.63	1.77
CCGACTGGGGCAGAGAGGTTACCATACCATCCGG	1.54	1.33	1.2	-0.642	1.23	1.02	-0.309	0.35
GATACAGGGTCAAGGCCAGCGTACGCGTATTGAT	3.63	5.27	4.55	2.14	5.61	3.53	1.43	1.31
CTCGAAAGGTCGGTTGAGGTGATTATACGGATAA	2	2.51	2.53	0.846	2.12	4.96	1.15	0.404
CGTCCAAGGTTATAGGAGGTCAGTGAAGACAGAT	3.79	3.62	3.5	1.48	2.87	4.89	1.69	2.1
TCGCGTAGGTTAGGGGCATTCAGAATGGCGTCGA	0.811	0.412	0.26	0.518	0.821	0.842	0.102	0.649
CGAACTAGGTCAGAACAGGACCGTGAAGGATGAT	1.66	2.43	3.01	0.494	1.17	1.56	-0.264	-0.342
CCTACTGGGCTAAAAAGGTCATTGATGCCGATAA	4.14	4.08	3.54	0.543	4.39	3.01	0.22	2.22
TCTTGTAGATCAAGCAGGTTAAGATAGCCTGAGT	0.14	0.091	0.0595	0.547	0.359	0.324	-0.172	-0.247
TCTAGTTGGTCACGGAGGTCACCCACGACGGGTA	4.51	4.85	5.06	0.865	5.13	3.66	2.82	2.79
TAGCCTAGGTCATCCGGGCCAGTATAGTGTCGGC	3.17	4.1	4.53	1.24	2.96	3.16	1.16	1.42
CGTCCAAGGTCAAGGACAGTGAAAGAGACTCGAA	3.94	6.19	6.78	3.26	5.3	3.74	2.83	2.03
TCTGCTAGGTCAACGATGATCAGCTAATCTGCTA	2.72	3.81	4.38	1.04	2.78	2.64	0.449	-0.153

Sequence	PBM binding z-score [1]	PBM binding z-score [2]	PBM binding z-score [3]	PBM binding z-score [4]	PBM binding z-score [5]	PBM binding z-score [6]	PBM binding z-score [7]	PBM binding z-score [8]
CCTGCTAGGTCAACGGTCAGCTAAAGCAGCTCGC	3.72	4.6	5.11	2.02	3.13	2.79	0.878	0.529
CCTAGTAGGTCAGGAGGTCACACACCGGATATGA	5.24	7.25	6.37	1.03	7.18	3.91	2.34	3.13
CGAACTAGGTCAGAACAGGACAGAGAAGGATGAT	1.89	2.45	3.27	0.331	1.2	3.39	0.271	0.244
CCTGCTAGGTCCATGGTCAGCTAAAGCAGCTCGC	0.248	-0.442	-0.195	1.19	-0.603	-0.287	-0.629	0.0229
GCTAGCAGGCCATTTGGGCCACTCAATGACGGGC	-0.576	-0.489	0.0153	-0.353	-0.706	-0.537	-1.01	-0.669
TCATATAGGGAATACAGGTGAAAGTCGGCATCTA	0.795	0.472	0.506	1.68	1.24	0.864	0.624	0.435
CCAGACAGGTGACAGGTAACTCAGTCTGGTACGC	0.331	0.209	0.537	-0.242	0.665	0.126	-0.089	-0.0347
CCTGCTAGGTCACGGTCAGCTAATCTACAGTATG	3.98	5.01	6.09	2.08	4.15	3.35	2.35	0.444
CCGACTGGGGCATAAAGTTACCATAAGCCAGCCC	-0.229	-0.0793	0.0317	0.0675	0.0317	-0.417	-0.689	-0.27
ATATGTAGGTTATAGGGTCATTCAGTTTGCGCAT	3.76	4.28	3.26	2.26	4.98	3.83	3.31	4.34
ATACCAAGGTGAGCGTGAGGTCGTTGATACTAAC	2	2.92	1.6	0.221	2.01	3.8	2.51	2.3
TCTGCTAGGTCAGTTTGTCAGCTAACGAGCTGCC	1.74	1.84	2.44	0.8	0.666	0.996	0.0715	-0.975
CGAACTAGGTCAAAGGTCAAAGTCGAGCCAACCA	5.24	8.9	7.55	3.33	10.3	4.58	1.53	3.66
ATCTCTAGGTAACGAGTTCAGTGAAAGAGAGGAC	1.67	1.08	1.07	1.58	1.01	1.97	1.21	4.11
TCGAGTAGGTTACCGATGGGGCATTCAGCTTTCT	0.462	1.47	0.276	0.165	0.626	0.0793	-0.771	-0.757
AGTCAAAGTTCATGACGAGGTAACGTAAAGCACG	3.83	6.13	5.76	4.29	4.9	4.23	1.02	4.11
TAGCCTGGGTCATGGGCCAGTATACCACGCGAAC	2.24	3.99	3.38	-1.06	3.73	2.39	-0.0617	-0.187
ACAGACAGTTGAGTGAAGGTAACTCAGCTGGACG	-0.475	0.0376	0.211	-0.165	0.132	0.662	-0.514	-0.463
CCAGACAGGTGAGAAGGTAACTGAGCCTCGATTA	0.357	0.527	0.335	-0.107	0.0427	0.121	-0.33	-0.0729
GGAACGAGGCCAAAGTTGATAGCATCTGTCGACG	0.373	0.787	0.688	0.917	0.814	0.667	-0.899	-0.181
CCTTACGGTTCAAGGTTATAGCACGGGTGGTACG	1.39	1.69	1.21	2.6	2.38	2.15	1.41	3.31
TCATATAGGTAAACAGGTTAAAGTCCGTAAGTTA	1.19	1.04	0.666	1.85	1.62	1.26	0.613	1.01
